HEK cytotox: HEK 293 cell cytotoxicity | HEK 293 viability, ATP luminescence (CellTiter-Glo), 48-72 h | Potency, µM (top dose mostly 115 µM), inactives show at the highest dose activity change, negative = cytotoxicity, actives largely listed as inhibitors | hit rate 6.6% among 94,000; further: on the % scale 0 is the no-effect control and ±100 the full control effect; nearly all actives have a fitted effect of over 60% in size
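Viability of HEK 293 cells, plated at 250 cells/well, was judged by cellular ATP after compound treatment for 48 or 72 hr. Luminescence was imaged 10 min after CellTiter-Glo addition at room temperature.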
3T3 cytotox: cytotoxic compounds in NIH 3T3 cells. AID 1345082. NIH 3T3 viability, CellTiter-Glo ATP luminescence, 48-72 h. hit rate 4.3% among 94,000. Potency, µM (doses to about 96.7 µM), for the others: at the highest dose activity change, negative = cytotoxicity, most hits filed as inhibitors; further: on the % scale 0 is the no-effect control and ±100 the full control effect; nearly all actives have a fitted effect of over 55% in size
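Cytotoxicity was measured by CellTiter-Glo ATP luminescence after 48 or 72 h compound exposure at 37 °C. Mouse NIH 3T3 fibroblasts were seeded at 400 cells/well and dosed by 23 nL pin transfer.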
SNCA expr inh: SNCA gene expression inhibition. Potency, µM (doses to about 57.2 µM), inactives show at the top dose activity change, negative = inhibition, usual class: inhibitors. HEK-293 SNCA-luciferase knock-in, luminescence, 24 h. hit rate 0.17% among 140,000. AID 1671194;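 further: plate controls were DMSO cells for no effect and cell-free wells for full effect; nearly all actives have a fitted effect of over 45% in size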
HEK293 viab: counter-screen for SNCA expression inhibitors: cell viability | AID 1671193 | HEK-293-SNCA-luc viability, GF-AFC fluorescence, 24 h | Potency, µM (doses to about 57.1 µM), for inactives: top-dose activity change, negative = cytotoxicity, hits mostly cytotoxic | hit rate 0.12% among 150,000;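 further: 0% = DMSO-treated cells and -100% = medium-only wells without cells; nearly all actives have a fitted effect of over 30% in size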
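HEK-293-SNCA-luc cells (1500/well) plated 24 h, then exposed 24 h to a dilution series; GF-AFC added 30 min at 37C, fluorescence 405/540 nm; normalised to medium-only and DMSO wells, Hill fit.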
NPR1 antag: human Npr1 receptor antagonism; Potency, µM (top dose mostly 46.3 µM), inactives show at the top dose activity change, negative = inhibition, hits mostly inhibitors; HEK293 hNpr1 GloSensor cGMP, ANP-stimulated luminescence; hit rate 1.6% among 76,000; AID 1347048; P16066; calls by dose curve; further: on the % scale 0 is the no-effect control and ±100 the full control effect; nearly all actives have a fitted effect of over 60% in size
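Compound pre-incubated 30 min at room temperature on GloSensor-loaded HEK293 cells stably carrying hNpr1 and the pGS-40F cGMP biosensor. Stimulation uses hNppA at 0.1 nM final; luminescence is taken at baseline and 20 min post-agonist.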
Luciferase inh: blocks purified firefly luciferase enzyme activity; Potency, µM (series often up to 115 µM), most hits filed as inhibitors; AID 1347043; purified P. pyralis luciferase, luminescence, biochemical; hit rate 2.5% among 76,000; further: on the % scale 0 is the no-effect control and ±100 the full control effect; nearly all actives have a fitted effect of over 65% in size
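FLuc 10nM, D-luciferin 10uM, ATP 10uM, Mg acetate 10mM, Tris acetate pH 7.5, Tween/BSA; cpd qHTS; enzyme added last; CCD luminescence.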
NPR1 antag cnf: hNpr1 antagonism, confirmation assay | shares compounds with NPR1 antag | HEK293 hNpr1 cGMP GloSensor luminescence, ANP-stimulated | Potency, µM (series often up to 57.6 µM), for inactives: top-dose activity change, negative = inhibition, actives largely listed as inhibitors | hit rate 76% among 1,400 | AID 1347044; calls by dose curve; further: nearly all actives have a fitted effect of over 70% in size
Npr2 selectivity: antagonizes human Npr2, subtype selectivity check. hit rate 67% among 1,400. shares compounds with NPR1 antag. HEK293 hNpr2 GloSensor cGMP luminescence, CNP-stimulated. AID 1347046. Potency, µM (doses to about 57.6 µM), inactives show at the highest dose activity change, negative = inhibition, hits mostly inhibitors; calls by dose curve; further: nearly all actives have a fitted effect of over 70% in size
FLuc inh counter: FLuc enzyme inhibition, Npr1 counter-screen; Potency, µM (titrated, usually from 57.6 µM), without a hit: at the top dose activity change, negative = inhibition, most hits filed as inhibitors; hit rate 0.7% among 1,400; AID 1347047; purified FLuc enzyme, luminescence, Km substrate; shares compounds with NPR1 antag; further: series mostly up to about 58 µM; 0% is about no effect
GloSensor cGMP: counter-screen for Npr1 antagonists: GloSensor control cell line | shares compounds with NPR1 antag | HEK293 GloSensor cGMP, SNP-stimulated, luminescence | Potency, µM (highest dose often 57.6 µM), without a hit: at the top dose activity change, negative = inhibition, most hits filed as inhibitors | hit rate 69% among 1,400 | AID 1347051; calls by dose curve; further: on the % scale 0 is the no-effect control and ±100 the full control effect; nearly all actives have a fitted effect of over 70% in size
* marks the source's active call; other numbers are inactive results; i = inactive; ? = inconclusive; / = no result given; [ ] = dose if it differs, or a comment. The list is not random: actives were taken first. Their share in the collection is about 7.4%. Unless noted, the call rests on the fitted dose curve; in most records, active means well fitted curve in the direction sought with a large enough effect; inconclusive means small, poorly fitted or top-dose-only effect, or another doubt; inactive means no such curve, though single readings can be large; an effect the other way counts as inactive or inconclusive. Potency means the concentration at half of the fitted maximal effect.

SMILES	HEK cytotox	3T3 cytotox	SNCA expr inh	HEK293 viab	NPR1 antag	Luciferase inh	NPR1 antag cnf	Npr2 selectivity	FLuc inh counter	GloSensor cGMP
O=C(NCCCc1ccccc1)C1CCN(c2cc(C(F)(F)F)ncn2)CC1	?	?	?	11%	11µM*	i	22µM*	19µM*	-1%	11µM*
CN1c2cc(C(=O)Nc3cccc(Br)c3)ccc2C(=O)N2CCCCCC21 (stereo not given)	?	?	129%	0%[12.5 µM]	1%	?	/	/	/	/
O=C(NC1CCCC1)NC1CCCN(c2ccc3nnc(-c4ccccc4)n3n2)C1 (stereo not given)	-16%	-18%	/	/	/	/	/	/	/	/
COc1cccc(-c2ccc(C(=O)N3CCC(N[S+](C)(=O)[O-])CC3)cc2)c1	?	-33%	10%	5%[12.5 µM]	/	/	/	/	/	/
Cn1cccc1C(=O)N1CCCC(C(=O)NCc2ccccc2)CCNC(=O)CC1 (stereo not given)	2%	3%	9%	-3%	1%	i	/	/	/	/
O=C(c1ccc(F)cc1)N1CCC(Cc2nc(-c3ccccc3)no2)CC1	?	?	?	-14%	5µM*	i	4.8µM*	6.1µM*	0%	5.4µM*
Cc1ccccc1SC1CCN(c2cc(C3CC(O)C3)ncn2)CC1 (stereo not given)	?	?	?	-17%	2.8µM*	i	4.8µM*	6.1µM*	1%	3.9µM*
COc1ccc(C(=O)N2CCC3(CC2)N=C(c2ccc(Cl)cc2)NO3)cc1OC	?	-29%	?	1%	11µM*	i	11µM*	12µM*	0%	9.7µM*
CC(=O)Nc1cc(-c2cn(C)c(=O)n3cc(COc4ccc(Cl)cc4)nc23)ccn1	-50%[172 µM]	-41%[138 µM]	10%[87.6 µM]	-19%[87.6 µM]	-13%[70.6 µM]	i	/	/	/	/
C=C[C@@]1(C)CC(=O)C2[C@](C)(O1)[C@@H](OC(C)=O)[C@@H](O)[C@H]1C(C)(C)CCC[C@]21C (stereo not given in full)	/	/	/	13%[12.5 µM]	/	/	/	/	/	/
Cc1noc(C)c1-c1cc2c(c(-c3ccccc3)c1)C(=O)N(C)C2	40µM*	?	-2%[87.6 µM]	-13%[87.6 µM]	28µM*	i	28µM*	18µM*	1%[86.2 µM]	18µM*
Cc1ccccc1-c1cnc2[nH]cc(CC(=O)NC(C)C)c2c1	?	?	-9%[87.6 µM]	2%[87.6 µM]	28µM*	i	31µM*	31µM*	5%[86.2 µM]	35µM*
CNC(=O)c1nc2cccnc2n(CCCOC)c1=O	5%[172 µM]	-4%[138 µM]	7%[87.6 µM]	-9%[87.6 µM]	/	/	/	/	/	/
Cc1ccc(CNC(=O)c2cccc3c2CCN3C(=O)c2ccc(F)cc2)o1	?	-14%	29%	-8%	-9%	i	/	/	/	/
Cc1ncoc1C(=O)N1CCC(N2C(=O)C3(CCCCC3)C2c2ccccc2)CC1 (stereo not given)	?	-27%	29%	8%	/	/	/	/	/	/
COc1cccc(S(=O)(=O)N2CCC(n3cnnc3C(C)C)CC2)c1	-27%	?	3%	-8%	?	i	?	?	-2%	?
O=C(c1ccc(Cl)cc1Cl)N1CCN(c2cc(-c3cccs3)[nH]n2)CC1	45µM*	8.9µM*	6%	4%	10µM*	i	24µM*	19µM*	1%	22µM*
O=C(NCc1ccccc1F)c1ccc2c(c1)CN(Cc1cccnc1Cl)CCO2	?	?	26%	-8%	/	/	/	/	/	/
CCOC(=O)c1ccc(NC(=O)N2Cc3[nH]cnc3C[C@H]2c2nc(-c3cccc(C)c3)no2)cc1	?	?	?	?	-30%	?	/	/	/	/
CC(=O)Nc1ccc(S(=O)(=O)N[C@H]2CO[C@H]3[C@@H]2OC[C@@H]3Nc2nccc(-c3cccc(F)c3)n2)cc1	16µM*	?	?	-14%	11µM*	i	14µM*	17µM*	1%	12µM*
CN(Cc1cccnc1)c1ccc2ncc(Nc3cccc(C(F)(F)F)c3)n2n1	40µM*	?	?	-9%[87.6 µM]	13µM*	i	14µM*	16µM*	-3%[86.2 µM]	13µM*
CNC(=O)N1CCCC(c2nc(CCOCC3CCCC3)no2)C1 (stereo not given)	?	-29%	48%	10%	?	i	?	?	-1%	?
CCn1ccnc1CN1CCN(C2CCCCC2)C(CCO)C1 (stereo not given)	-10%	-12%	1%	-17%	5%	i	/	/	/	/
COc1ccc(CN2C=C(C(=O)OCc3noc(-c4ccc(C)cc4)n3)C(C)=NS2(=O)=O)cc1	-27%	?	-25%	6%	10µM*	i	15µM*	14µM*	0%	12µM*
CSCCNC(=O)c1ccc2nnc(-c3cccc([S+](C)(=O)[O-])c3)n2c1	-14%	-11%	-15%	-4%	/	/	/	/	/	/
SMILES	HEK cytotox	3T3 cytotox	SNCA expr inh	HEK293 viab	NPR1 antag	Luciferase inh	NPR1 antag cnf	Npr2 selectivity	FLuc inh counter	GloSensor cGMP
Fc1ccc(C2Cn3nnc(-c4nc(-c5ccc(F)c(F)c5)no4)c3CO2)cc1 (stereo not given)	?	-21%	5%	10%	-9%	i	/	/	/	/
COc1ccccc1-c1ccnc(N[C@H]2CO[C@H]3[C@@H]2OC[C@@H]3NS(=O)(=O)c2ccc(NC(C)=O)cc2)n1	?	?	-7%	-4%	?	i	/	/	/	/
Cc1ccc(C(=O)N2CCN(c3cc(-c4ccccc4)[nH]n3)CC2)cc1F	?	?	18%	-7%	-18%	i	/	/	/	/
COc1cccc(C(=O)N2CCCC(C(=O)N3CCC(N4CCCC4=O)CC3)C2)c1 (stereo not given)	-1%	-21%	38%	-3%	/	/	/	/	/	/
CCOC(=O)[C@H]1C[C@]2(CCCCN(CCO)C2=O)N(C(=O)c2ccc(OC)cc2)[C@H]1c1ccco1	?	-30%	/	/	/	/	/	/	/	/
COc1ccc(-c2cc(N3CCN(C(=O)c4ccc(OC)cc4OC)CC3)n[nH]2)cc1	?	?	-16%	-3%	?	i	27µM*	22µM*	-1%	22µM*
